Test results from PubChem BioAssay (EPA / NIEHS).
Inconclusive results are not listed. Calls of active or inactive are those of the source. How the source made its calls: active means hit-call score of the fitted dose curve at least 0.9, where 1 is the maximum; inconclusive means response in the unintended direction; inactive means score below 0.9.

Each compound was assayed against Hepatocyte nuclear factor 4-alpha (Homo sapiens) (UniProt P41235) (assay: ATG_HNF4a_TRANS: Attagene TRANS-FACTORIAL HepG2 Assay for human Hepatocyte Nuclear Factor 4 alpha (HNF4a) (AID 2282982)). Conditions: HepG2 HNF4a transactivation reporter, mRNA readout.
Sequence of Hepatocyte nuclear factor 4-alpha (Homo sapiens) (P41235 whole entry, looked up): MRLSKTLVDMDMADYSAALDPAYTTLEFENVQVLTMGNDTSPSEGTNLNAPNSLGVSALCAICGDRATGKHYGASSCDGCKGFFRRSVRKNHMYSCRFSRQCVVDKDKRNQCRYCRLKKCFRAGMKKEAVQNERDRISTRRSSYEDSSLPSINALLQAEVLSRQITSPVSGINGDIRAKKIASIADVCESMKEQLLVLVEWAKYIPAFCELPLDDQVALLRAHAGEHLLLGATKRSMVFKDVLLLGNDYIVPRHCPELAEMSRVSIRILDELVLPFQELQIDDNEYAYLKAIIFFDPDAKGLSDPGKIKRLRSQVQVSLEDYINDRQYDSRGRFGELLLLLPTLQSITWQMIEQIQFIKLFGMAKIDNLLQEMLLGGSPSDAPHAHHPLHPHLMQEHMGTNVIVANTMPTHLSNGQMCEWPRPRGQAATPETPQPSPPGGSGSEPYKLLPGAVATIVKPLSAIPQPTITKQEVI
Protocol: ATG_TRANS is a cell-based, multiplexed-readout assay that uses HepG2, a human liver cell line, with measurements taken at 24 hours after chemical dosing in a 24-well plate.ATG_HNF4a_TRANS is one of 30 assay component(s) measured or calculated from the ATG_TRANS assay. It is designed to make measurements of mRNA induction, a form of inducible reporter, as detected with fluorescence intensity signals by Reverse transcription polymerase chain reaction (RT-PCR) and Capillary electrophoresis technology.Data from the assay component ATG_HNF4a_TRANS was analyzed into 1 assay endpoint. This assay endpoint, ATG_HNF4a_TRANS, was analyzed in the positive analysis fitting direction relative to DMSO as the negative control and baseline of activity. Using a type of inducible reporter, measures of mRNA for gain-of-signal activity can be used to understand the reporter gene at the transcription factor-level as they relate to the gene HNF4A. Furthermore, this assay endpoint can be referred to as a primary readout, because this assay has produced multiple assay endpoints where this one serves a reporter gene function. To generalize the intended target to other relatable targets, this assay endpoint is annotated to the nuclear receptor intended target family, where the subfamily is orphan.
Human liver HepG2 cells are transiently transfected with multiple reporter transcription units (MRTUs) in 6-well plates using FuGene 6 reagent (Roche; 3 ml FuGene/1 mg DNA). The MRTU constructs are regulated by a cis-regulating element (promoter). […] A major difference between the CIS and TRANS system is that in CIS activities of endogenous TFs are measured, whereas the TRANS assay evaluates changes in activities of exogenous, chimeric NR-Gal4 proteins. […] At the end of 24 hour incubation, total RNA was isolated using TriZol reagent (Invitrogen). The isolated RNA is then reverse-transcribed using oligo(dT) primer and Mo-MLV reverse transcriptase (Invitrogen) with DNAse I (Ambion) treatment for 30 min. The one-tenth of the produced cDNA was amplified by PCR using Taq DNA polymerase (Invitrogen) and two reporter sequence-specific primers. The PCR products were fluorescently labeled by primer extension with 6-arboxyfluorescein (6-FAM) 5'-labeled reporter sequence-specific primer (2 min at 95 C, 20 s at 68 C and 10 min at 72 C) and these products were digested with 5U of HpaI (New England Biolabs) for 2h at 37 C. The fragments were purified using Qiaquick PCR columns (Qiagen), analyzed on an ABI 3130xL genetic analyzer (Applied Biosystems) with peak positions identified by using a set of X-rhodamine (ROX)-labeled MapMarker1000 molecular weight standards (BioVentures). The raw capillary electrophoresis data was processed using Attagraph software (Attagene).

SMILES | outcome
CN(CCCC(=O)c1cccnc1)N=O | inactive
CCCCP(CCCC)CCCC | inactive
O=C(O)C(Cl)(Cl)Cl | inactive
Cl/C=C/Cl | inactive
c1ccc(N=NNc2ccccc2)cc1 | inactive
Cc1ccccc1C(=O)Nc1cccc(OC(C)C)c1 | inactive
O=[N+]([O-])c1ccc2c3c(cccc13)CC2 | inactive
Cl/C=C\C[N+]12CN3CN(CN(C3)C1)C2 | inactive
O=CC=O | inactive
NC(=S)Nc1ccccc1 | inactive
C=C(C)C(=O)[O][Sn]([CH2]CCC)([CH2]CCC)[CH2]CCC | inactive
CC(=O)C(Cl)C(=O)N(C)C (stereo not given) | inactive
CCC(C)(C)c1ccc(O)c(C(C)(C)CC)c1 | inactive
CCc1ccccc1N | inactive
CCCCCCCCc1ccc(O)cc1 | inactive
CC(=[OH+])/C=C(/C)[O-].CC(=[OH+])/C=C(/C)[O-].CC(=[OH+])/C=C(/C)[O-].[Fe] | inactive
CC(C#N)CCC#N (stereo not given) | inactive
N#CCCO | inactive
O=C1C2(Cl)C3(Cl)C4(Cl)C(Cl)(Cl)C5(Cl)C3(Cl)C1(Cl)C5(Cl)C24Cl (stereo not given) | inactive
Clc1nc(Cl)nc(Cl)n1 | inactive

SMILES | outcome
ClCc1cccnc1 | inactive
ClCc1ccccn1 | inactive
C=C(C)C#N | inactive
NC(=O)O | inactive
COS(=O)(=O)c1ccc(C)cc1 | inactive
O=C(O)C(F)(F)C(F)(F)C(F)(F)C(F)(F)C(F)(F)C(F)(F)F | inactive
O=C(O)Cc1ccccc1 | inactive
O=C(c1ccccc1)C(Cl)Cl | inactive
CC(C)CCCCCCOC(=O)c1ccccc1C(=O)OCCCCCCC(C)C | inactive
COP(=S)(OC)Oc1ccc(Sc2ccc(OP(=S)(OC)OC)cc2)cc1 | inactive
O=P(O)(O)CN(CP(=O)(O)O)CP(=O)(O)O | inactive
COc1cccc(C=O)c1 | inactive
CC(Br)C(=O)O (stereo not given) | inactive
Nc1ccc(N=Nc2ccc(-c3ccc(N=Nc4c(S(=O)(=O)O)cc5cc(S(=O)(=O)O)c(N=Nc6ccccc6)c(O)c5c4N)cc3)cc2)c(N)c1 | inactive
O=C(NCO)NCO | inactive
C=CC(=O)OCCCCCC(C)C | inactive
C[C@@H](Oc1ccc(Cl)cc1Cl)C(=O)O | inactive
CC1(C)Cc2cccc(O)c2O1 | inactive
CCCCCCCCCl | inactive
Cc1ccccc1N | inactive
